Screening results as filed in PubChem.
ASK1 inh – inhibitors of human ASK1 kinase | Q99683 | AlphaScreen MKK6 phosphorylation by ASK1, luminescence | inhibition, % at 7.44 µM | hit rate 0.99% among 22,000 | AID 1159602; in the data active means inhibition above about 35%;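 further: 0% = median of compound wells and 100% = no enzyme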
ULK1 inh – human ULK1 kinase inhibition, primary screen; O75385; AlphaScreen Atg13 phosphorylation by ULK1, luminescence; inhibition, % at 5.96 µM; hit rate 1.9% among 30,000; AID 1259251; in the data active means inhibition above about 43%;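 further: 0% = median of compound wells and 100% = no enzyme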
AlphaScreen intf – interferes with AlphaScreen TruHits signal in ASK1 counter-screen. shares compounds with ASK1 inh. AlphaScreen TruHits beads, signal interference counterscreen. IC50, µM. hit rate 20% among 220. AID 1159604;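 active means IC50 of 10 µM or lower in the counterscreen; inactive means IC50 above 10 µM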;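 further: loss of AlphaScreen light from TruHits beads alone with no ASK1 enzyme present; potency of signal reduction so a low IC50 flags an assay artifact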
* hit, by the source's call. A selection: hits, their analogues and other compounds. The true share with any hit is near 2.4%.

How did COc1ccc(CCNc2nc(NC3CCN(Cc4ccccc4)CC3)nc3c2ncn3C2CCCCC2)cc1 do in these assays?
ASK1 inh: 43*; ULK1 inh: 10; AlphaScreen intf: >23

How did COc1ccc(N(CN2C(=O)c3ccccc3C2=O)C(=O)c2cccc(OC)c2)cc1 do in these assays?
ULK1 inh: -3

How did O=C(NCc1cccnc1)c1ccc2nc(-c3ccccc3)sc2c1 do in these assays?
ASK1 inh: 1; ULK1 inh: -22

Results for Cc1nc(-c2ccccc2F)cc(N2CCCCC2)n1 ?
ULK1 inh: -3

Results for Cc1cnc(-c2ccc(C(N)=O)cc2)nc1Nc1ccc(N2CCOCC2)cc1 ?
ASK1 inh: 36*; ULK1 inh: 30; AlphaScreen intf: >20

How did COc1nc(NCCc2ccc(O)cc2)nc(-c2ccccc2)n1 do in these assays?
ASK1 inh: 10; ULK1 inh: -20

How did COc1ccccc1C(=O)NCCc1ccccc1 do in these assays?
ULK1 inh: 3

Results for Cc1cc(Nc2ccc(N3CCOCC3)cc2)nc(Nc2ccncc2)n1 ?
ASK1 inh: 21; ULK1 inh: 5

What do the screens show for `O=C1CCCN1CCCNc1nc(NC2CC2)c2ncn(CCN3CCCC3=O)c2n1`?
ASK1 inh: -21; ULK1 inh: 2

What do the screens show for `O=C(NCCc1ccc(O)cc1)c1ccc2nc(NC3CCN(Cc4ccccc4)CC3)sc2c1`?
ASK1 inh: 16; ULK1 inh: -9

What do the screens show for `COc1ccc(-c2cccc3cnc(NC4CCN(C(=O)N5CCCC5)C4)nc23)cc1F` (centres undefined)?
ASK1 inh: -9; ULK1 inh: 32

How did COc1ccc(CCNc2nc(N3CCC(N4CCOCC4)CC3)nc3c2ncn3-c2ccccc2)cc1 do in these assays?
ASK1 inh: 19; ULK1 inh: -14

How did CCOC(=O)N1CCN(c2cc(-c3ccc(F)cc3)nc(-c3cccnc3)n2)CC1 do in these assays?
ULK1 inh: -2

Results for COc1ccc(CCNc2nc(Nc3ccc(N4CCOCC4)cc3)nc3c2ncn3Cc2ccc(C(F)(F)F)cc2)cc1 ?
ASK1 inh: 72*; ULK1 inh: -19; AlphaScreen intf: 9.5*

Results for CC(=O)c1cccc(-c2nc(NCc3ccccc3)c3ncn(Cc4ccc(C(F)(F)F)cc4)c3n2)c1 ?
ASK1 inh: 46*; ULK1 inh: -5; AlphaScreen intf: >19

How did COc1ccc(-c2nc(NC3CC3)c3ncn(CCN4CCCC4=O)c3n2)cc1 do in these assays?
ASK1 inh: 10; ULK1 inh: 2

What do the screens show for `COc1ccc(CCNc2nc(Nc3ccc(N4CCOCC4)cc3)nc3cc(OC)c(OC)cc23)cc1`?
ASK1 inh: 53*; ULK1 inh: 4; AlphaScreen intf: 6.8*

Results for CC(C)n1cnc2c(Nc3ccccc3)nc(Nc3ccc(N4CCOCC4)cc3)nc21 ?
ASK1 inh: 47*; ULK1 inh: 31; AlphaScreen intf: >20

What do the screens show for `O=c1ccc(-c2ccc3cnc(Nc4ccc(-n5cnc(N6CCOCC6)n5)cc4)nc3c2)c[nH]1`?
ASK1 inh: -13; ULK1 inh: 34

What do the screens show for `Cc1cnc(Nc2ccc(-n3ccnc3)cc2)nc1NCCc1ccc(O)cc1`?
ASK1 inh: -12; ULK1 inh: 29

Results for c1ccc(CN2CCC(Nc3ccnc(Nc4ccc(N5CCOCC5)cc4)n3)CC2)cc1 ?
ASK1 inh: 50*; ULK1 inh: 16; AlphaScreen intf: inactive

What do the screens show for `COc1ccc(CCNC(=O)c2ccc(-c3csc4ccccc34)s2)cc1`?
ASK1 inh: -1; ULK1 inh: -5

What do the screens show for `COc1cc(Nc2nc(NCCO)c3ncn(C(C)C)c3n2)cc(OC)c1OC`?
ASK1 inh: 1; ULK1 inh: 15

How did CC(=O)c1nc(Nc2ccc(-n3cnc(C)n3)cc2)ncc1Cl do in these assays?
ASK1 inh: 6; ULK1 inh: 34

What do the screens show for `O=C(NCCOc1ccccc1)c1csc(Br)n1`?
ASK1 inh: -3; ULK1 inh: -3

How did COc1cc(-c2cn[nH]c2)cc2c(=O)[nH]c(C3COc4ccc(C)cc4C3)nc12 (centres undefined) do in these assays?
ASK1 inh: 40*; ULK1 inh: 5; AlphaScreen intf: >19

Results for CN(C)c1cccc(Nc2nc(Nc3ccc(N4CCOCC4)cc3)c3[nH]cnc3n2)c1 ?
ASK1 inh: 36*; ULK1 inh: -3; AlphaScreen intf: inactive

What do the screens show for `CC(C)N(CCNc1nc(Nc2ccc3ncccc3c2)nc2nc[nH]c12)C(C)C`?
ASK1 inh: 7; ULK1 inh: 17

Results for COc1cc2nc(Nc3ccc(N4CCOCC4)cc3)nc(Nc3ccc(N4CCOCC4)cc3)c2cc1OC ?
ASK1 inh: 64*; ULK1 inh: -10; AlphaScreen intf: 5.6*

Results for CC(C)n1cnc2c(Nc3ccc4c(c3)OCO4)nc(Nc3ccc(N4CCOCC4)cc3)nc21 ?
ASK1 inh: 36*; ULK1 inh: 12; AlphaScreen intf: >20

Results for Cn1c(Nc2cc(C(=O)NCCOc3ccccc3)ccn2)nc2ccccc21 ?
ASK1 inh: 8; ULK1 inh: 13

How did COc1ccc(CCNc2nc(Nc3ccc(N4CCOCC4)cc3)ncc2C)cc1 do in these assays?
ASK1 inh: 40*; ULK1 inh: 27; AlphaScreen intf: >20

What do the screens show for `COc1cccc(COC(=O)Nc2ccc(-c3cn[nH]c3)cc2N(C)CCN(C)C)c1`?
ASK1 inh: 3; ULK1 inh: 19

What do the screens show for `Oc1ccc(CCNc2nc(N3CCN(Cc4ccc5c(c4)OCO5)CC3)nc3c2ncn3-c2ccsc2)cc1`?
ASK1 inh: 38*; ULK1 inh: 19; AlphaScreen intf: inactive

How did COc1cc(CNCCN(C)C)cc(OC)c1OC do in these assays?
ULK1 inh: -8

What do the screens show for `c1ccc(CNc2ncnc3nc(N4CCN(Cc5ccc6c(c5)OCO6)CC4)[nH]c23)cc1`?
ASK1 inh: 0; ULK1 inh: -13

What do the screens show for `O=C(NCc1ccccc1)c1csc(Nc2ccccn2)n1`?
ASK1 inh: -6; ULK1 inh: 20

How did COc1ccc(-c2cc(Nc3cc(OC)c(OC)c(OC)c3)nc(N)n2)cn1 do in these assays?
ASK1 inh: -15; ULK1 inh: -13

How did COc1cc(Nc2cc(Nc3ccccc3)ncn2)cc(OC)c1OC do in these assays?
ASK1 inh: 8; ULK1 inh: -2

What do the screens show for `CC(C)n1cnc2c(Nc3ccccc3)nc(Nc3cnccn3)nc21`?
ASK1 inh: 3; ULK1 inh: 23

How did CN(C)c1cccc(Nc2nccc(NC3CC3)n2)c1 do in these assays?
ASK1 inh: -1; ULK1 inh: 0

What do the screens show for `Cc1cc(NCc2cccc(C(F)(F)F)c2)nc(Nc2cnccn2)n1`?
ASK1 inh: -24; ULK1 inh: -2
